The list is not random: actives were taken first. Their share in the collection is about 2.3%.
H9c2 TAG inh: inhibitors of triacylglycerol accumulation; H9c2 cells, Nile Red lipid (TAG) fluorescence; cells loaded with 200 µM oleic acid; inhibition, % at 12.5 µM; 0.66% of 230,000 active; AID 651582;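 active = pattern-corrected inhibition of lipid staining of at least 50% with the nuclear-stain viability signal not falling by more than 50%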
aSyn UTR inh: MLPCN primary screen, SNCA 5' untranslated region; 0.82% of 300,000 active; alpha-synuclein 5'UTR reporter, inhibitor activity; inhibition, % (tested at 7.5 µM); in the data active = inhibition above about 60%;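 also: H4 neuroglioblastoma cells stably carrying SNCA 5'UTR luciferase fusion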
Gli-Sufu block: Gli-Sufu pathway antagonism. Sufu-KO-LIGHT fibroblasts, Gli luciferase reporter luminescence. inhibition, % at 5 µM. 0.74% of 340,000 active;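 active = inhibition above about 55%, limit read from the data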
Jurkat NFkB inh: inhibitors of the PMA/ionomycin-induced NF-kB reporter in Jurkat cells; PMA/ionomycin-induced NF-kB luciferase reporter, luminescence; inhibition, % at 4 µM; 0.53% of 330,000 active; in the data active = inhibition above about 50%
Shn3 3UTR inh: Schnurri-3 reporter inhibition in Clone20 osteoblasts. Clone20 osteoblast Shn3 3'UTR firefly luciferase, 24 h. inhibition, % at 12.5 µM. 0.52% of 360,000 active. AID 588674;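 active = mean inhibition of at least 75% with every replicate also reaching 75%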
697 NFkB inh: lowers PMA/ionomycin-induced NF-kB signal in 697 B cells; 697 B-cell NF-kB luciferase reporter, 16 h; inhibition, % at 4 µM; 0.33% of 330,000 active; AID 435022; in the data active = inhibition above about 35%
Gli antag conf: Gli-SUFU antagonism confirmation, single concentration; shares compounds with Gli-Sufu block; Sufu-KO-LIGHT cells, Gli luciferase reporter, luminescence; inhibition, % at 5 µM; 40% of 2,500 active;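 active = mean inhibition at 5 µM reaching about 45%, limit read from the data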
SufuKO cytotox: cytotoxicity counter-screen for Gli-SUFU antagonists | shares compounds with Gli-Sufu block | Sufu-KO-LIGHT cells cytotoxicity, ATP luminescence | AID 651994 | 32% of 2,500 active | cytotoxicity, % at 5 µM;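 active = mean cytotoxicity at 5 µM above about 25%, limit read from the data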;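 also: cells exposed to compound overnight for roughly 16 to 18 hours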
Wnt3a counter: counter-screen for Gli-SUFU antagonists: Wnt3a reporter inhibition; shares compounds with Gli-Sufu block; Wnt-LIGHT cells, Wnt3a-driven luciferase reporter, luminescence; inhibition, % at 6.25 µM; 20% of 2,500 active;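 active = mean inhibition above about 25%, limit read from the data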
Hits are given with their value.

O=C(c1sccc1-n1cccc1)N1CCCC1 was read as aSyn UTR inh inactive, Gli-Sufu block inactive, Jurkat NFkB inh inactive, Shn3 3UTR inh inactive and 697 NFkB inh inactive.
Screening N#Cc1ccc(NC(=O)Cn2c3[n+](c4ccc(C(F)(F)F)cc42)CCCCC3)cc1 returned H9c2 TAG inh inactive, aSyn UTR inh inactive, Gli-Sufu block inactive, Jurkat NFkB inh inactive, Shn3 3UTR inh inactive and 697 NFkB inh inactive.
Screening CCCC(=O)NC(c1ccc(Cl)cc1)c1ccc2cccnc2c1O (stereo not drawn) returned H9c2 TAG inh inactive, aSyn UTR inh inactive, Gli-Sufu block 86, Jurkat NFkB inh inactive, Shn3 3UTR inh inactive, 697 NFkB inh inactive, Gli antag conf 82, SufuKO cytotox 35 and Wnt3a counter 71.
For O=C(Nc1ccc2ncccc2c1)c1ccccc1Br the results were H9c2 TAG inh inactive, aSyn UTR inh inactive, Gli-Sufu block inactive, Jurkat NFkB inh inactive, Shn3 3UTR inh inactive and 697 NFkB inh inactive.
O[C@@H]1CN(Cc2ccc(-n3cccn3)cc2)CC[C@H]1N1CCN(c2ccccc2F)CC1 was read as H9c2 TAG inh inactive, aSyn UTR inh inactive, Gli-Sufu block 58.9, Jurkat NFkB inh inactive, Shn3 3UTR inh inactive, 697 NFkB inh inactive, Gli antag conf 46.1, SufuKO cytotox 27.4 and Wnt3a counter inactive.
`Cc1ccc(-c2cn(-c3ccc(SC(F)F)cc3)c3[n+]2CCC3)cc1` gave aSyn UTR inh inactive, Gli-Sufu block 76.3, Jurkat NFkB inh inactive, Shn3 3UTR inh inactive, 697 NFkB inh inactive, Gli antag conf 80.1, SufuKO cytotox 38.7 and Wnt3a counter inactive.
Screening CC(C)C(=O)NC(=S)/C=C1/N(C)c2ccccc2C1(C)C returned H9c2 TAG inh inactive, aSyn UTR inh inactive, Gli-Sufu block 55.7, Jurkat NFkB inh inactive, Shn3 3UTR inh inactive, 697 NFkB inh inactive, Gli antag conf 57.4, SufuKO cytotox inactive and Wnt3a counter inactive.
Screening COc1ccc(N(CC(=O)NCc2ccc(F)cc2)C(=O)CCC(=O)Nc2ccccn2)cc1 returned aSyn UTR inh inactive, Gli-Sufu block 68.9, Jurkat NFkB inh inactive, Shn3 3UTR inh inactive, 697 NFkB inh inactive, Gli antag conf inactive, SufuKO cytotox inactive and Wnt3a counter inactive.
For O=C1N(c2cccc3ccccc23)C(c2ccccc2)N2CCCN12 (stereo not drawn) the results were aSyn UTR inh inactive, Gli-Sufu block 81.3, Jurkat NFkB inh inactive, Shn3 3UTR inh inactive, 697 NFkB inh inactive, Gli antag conf inactive, SufuKO cytotox inactive and Wnt3a counter inactive.
For CC1(C)Cc2ccccc2C2=C(C(=O)N3CCCCCC3)C(=O)C(=O)N21 the results were H9c2 TAG inh inactive, aSyn UTR inh inactive, Gli-Sufu block 72, Jurkat NFkB inh inactive, Shn3 3UTR inh inactive, 697 NFkB inh inactive, Gli antag conf inactive, SufuKO cytotox inactive and Wnt3a counter inactive.
`CCOC(=O)N1CCN(C(=O)c2cc(COc3cccc(C(C)=O)c3)on2)CC1` gave H9c2 TAG inh inactive, aSyn UTR inh inactive, Gli-Sufu block inactive, Jurkat NFkB inh inactive, Shn3 3UTR inh inactive and 697 NFkB inh inactive.
For O=C(CCl)N=c1sccn1Cc1cccc2ccccc12 the results were H9c2 TAG inh 62, aSyn UTR inh inactive, Gli-Sufu block 96, Shn3 3UTR inh inactive, Gli antag conf inactive, SufuKO cytotox inactive and Wnt3a counter inactive.
`CCOC(=O)c1ccc[n+]([O-])c1` gave H9c2 TAG inh inactive, Gli-Sufu block inactive and Shn3 3UTR inh inactive.
For Cc1cc(C)n(-c2nnc(C)n2/N=C/c2ccco2)n1 the results were aSyn UTR inh inactive, Gli-Sufu block inactive, Jurkat NFkB inh inactive, Shn3 3UTR inh inactive, 697 NFkB inh inactive, Gli antag conf inactive, SufuKO cytotox inactive and Wnt3a counter inactive.
`Nc1nc(=O)n(C2CC(O)C(CO)O2)cc1F` (stereo not drawn) gave H9c2 TAG inh inactive, Gli-Sufu block 65.7, Shn3 3UTR inh inactive, Gli antag conf 46.5, SufuKO cytotox inactive and Wnt3a counter 45.2.
For COC1(C)CC2C(CC1OC(=O)c1cc([N+](=O)[O-])cc([N+](=O)[O-])c1)C2(C)C (stereo not drawn) the results were aSyn UTR inh inactive, Gli-Sufu block inactive, Jurkat NFkB inh inactive, Shn3 3UTR inh inactive and 697 NFkB inh inactive.
c1ccc2c(-c3[nH]ncc3CNCCCn3ncc4ccccc43)cccc2c1 was read as H9c2 TAG inh inactive, aSyn UTR inh inactive, Gli-Sufu block 58.5, Jurkat NFkB inh inactive, Shn3 3UTR inh 90.0, 697 NFkB inh inactive, Gli antag conf inactive, SufuKO cytotox inactive and Wnt3a counter inactive.
O=C(Nc1cccc(Br)c1)c1cc2ccccc2o1 was read as aSyn UTR inh inactive, Gli-Sufu block inactive, Jurkat NFkB inh inactive, Shn3 3UTR inh inactive and 697 NFkB inh inactive.
`Cc1cc(C=C2C(=O)c3ccccc3C2=O)c(C)n1-c1ccc(C(=O)O)cc1` gave H9c2 TAG inh inactive, aSyn UTR inh inactive, Gli-Sufu block inactive, Jurkat NFkB inh inactive, Shn3 3UTR inh inactive and 697 NFkB inh inactive.
For CC(C)=CC1C(C(=O)NCCOc2ccccc2)C1(C)C (stereo not drawn) the results were H9c2 TAG inh inactive, aSyn UTR inh inactive, Gli-Sufu block inactive, Jurkat NFkB inh inactive, Shn3 3UTR inh inactive and 697 NFkB inh inactive.
`COc1cc(/C=C2\S/C(=N/S(=O)(=O)c3ccccc3)NC2=O)c([N+](=O)[O-])cc1OC` gave aSyn UTR inh inactive, Gli-Sufu block inactive, Jurkat NFkB inh inactive, Shn3 3UTR inh inactive and 697 NFkB inh inactive.
For O=C(CN1CCOCCOCCOCCOCC1)Nc1ccccc1 the results were aSyn UTR inh inactive, Gli-Sufu block 95.7, Jurkat NFkB inh inactive, Shn3 3UTR inh inactive, 697 NFkB inh inactive, Gli antag conf inactive, SufuKO cytotox inactive and Wnt3a counter inactive.
Screening COc1cccc(-c2nnn(CC(=O)Nc3cc(OC)c(NC(=O)c4ccco4)cc3OC)n2)c1 returned H9c2 TAG inh inactive, aSyn UTR inh inactive, Gli-Sufu block inactive, Jurkat NFkB inh inactive, Shn3 3UTR inh inactive and 697 NFkB inh inactive.
`O=C(/C=C/c1ccccc1)Nc1cc(NC(=O)/C=C/c2ccccc2)cc(C(=O)O)c1` gave H9c2 TAG inh inactive, aSyn UTR inh inactive, Gli-Sufu block inactive, Jurkat NFkB inh inactive, Shn3 3UTR inh inactive and 697 NFkB inh inactive.
`CC(=O)/C=C1\N(C)c2ccc(C)cc2C1(C)C` gave H9c2 TAG inh inactive, aSyn UTR inh inactive, Gli-Sufu block 61.2, Jurkat NFkB inh inactive, Shn3 3UTR inh inactive, 697 NFkB inh inactive, Gli antag conf 60.9, SufuKO cytotox 29.1 and Wnt3a counter 30.3.
CSCCC(NS(=O)(=O)c1ccc(Br)cc1)C(=O)OCC(=O)NC1CC1 (stereo not drawn) was read as H9c2 TAG inh inactive, aSyn UTR inh inactive, Gli-Sufu block inactive, Jurkat NFkB inh inactive, Shn3 3UTR inh inactive, 697 NFkB inh inactive, Gli antag conf inactive, SufuKO cytotox inactive and Wnt3a counter inactive.

Source: PubChem (several laboratories)
